In the supplement of paper PMC10849652:
Targets with a hit are over-represented here; the source holds about 7,900 in all. About 0.6% of all pairs of compound and target were hits. Unmarked numbers belong to inactive results.

compound: CC[C@@H]1C(=O)N(C)c2cnc(Nc3ccc(C(=O)N[C@H]4CC[C@H](N5CCN(CC6CC6)CC5)CC4)cc3OC)nc2N1C(C)C [volasertib]; experiment: log2 fold change, soluble protein after heating vs DMSO (PISA); higher = thermal stabilisation; K562 cells, 10 uM, 30 min; active = over 0.2 and 3.5 SD of the protein, either way, in both replicates (recomputed)
In short: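 K562 cells at 2×10^6 cells/mL were exposed to 10 μM compound for 30 min, then aliquots were heated for 3 min across 48°C-58°C, pooled, and extracted in PBS containing 0.5% NP-40 at 4°C. The supernatant after 21,000xg for 90 min was taken as soluble protein and measured by TMTpro 16plex LC-MS/MS with channel sums equalised. Thermal stability is reported relative to control samples, with values from duplicates. Fold changes are given on a log2 scale.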

Sequence of UniProt Q9H6K1 (Q9H6K1 whole entry, looked up): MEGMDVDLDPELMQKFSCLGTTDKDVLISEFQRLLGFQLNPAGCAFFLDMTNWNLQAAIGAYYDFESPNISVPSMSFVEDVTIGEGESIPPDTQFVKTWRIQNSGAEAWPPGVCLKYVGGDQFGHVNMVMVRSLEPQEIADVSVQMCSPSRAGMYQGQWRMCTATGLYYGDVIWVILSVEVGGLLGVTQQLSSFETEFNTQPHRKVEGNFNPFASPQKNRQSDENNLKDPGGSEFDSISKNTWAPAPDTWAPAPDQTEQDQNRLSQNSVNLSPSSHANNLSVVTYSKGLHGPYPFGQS
Sequence of UniProt Q71SY5 (Q71SY5 whole entry, looked up): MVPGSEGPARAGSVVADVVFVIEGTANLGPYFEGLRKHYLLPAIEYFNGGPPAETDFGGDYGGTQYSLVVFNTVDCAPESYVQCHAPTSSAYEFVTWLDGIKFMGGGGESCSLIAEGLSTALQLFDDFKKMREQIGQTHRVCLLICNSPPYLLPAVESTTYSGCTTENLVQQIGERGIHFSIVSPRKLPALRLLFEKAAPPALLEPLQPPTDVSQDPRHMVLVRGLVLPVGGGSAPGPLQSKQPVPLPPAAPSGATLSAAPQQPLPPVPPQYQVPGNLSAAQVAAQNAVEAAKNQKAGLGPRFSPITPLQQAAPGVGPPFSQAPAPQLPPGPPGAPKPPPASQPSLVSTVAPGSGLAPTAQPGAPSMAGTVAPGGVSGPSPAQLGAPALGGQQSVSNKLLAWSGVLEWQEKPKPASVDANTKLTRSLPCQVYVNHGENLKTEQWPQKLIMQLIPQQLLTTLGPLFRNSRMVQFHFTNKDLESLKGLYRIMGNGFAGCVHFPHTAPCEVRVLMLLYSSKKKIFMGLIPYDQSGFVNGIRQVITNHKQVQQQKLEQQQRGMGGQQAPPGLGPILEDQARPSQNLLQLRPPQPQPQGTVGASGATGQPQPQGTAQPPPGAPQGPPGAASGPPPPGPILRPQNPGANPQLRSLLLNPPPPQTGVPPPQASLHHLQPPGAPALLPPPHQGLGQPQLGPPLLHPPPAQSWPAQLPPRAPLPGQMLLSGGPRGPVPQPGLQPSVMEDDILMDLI
Sequence of UniProt A4D2B0 (A4D2B0 whole entry, looked up): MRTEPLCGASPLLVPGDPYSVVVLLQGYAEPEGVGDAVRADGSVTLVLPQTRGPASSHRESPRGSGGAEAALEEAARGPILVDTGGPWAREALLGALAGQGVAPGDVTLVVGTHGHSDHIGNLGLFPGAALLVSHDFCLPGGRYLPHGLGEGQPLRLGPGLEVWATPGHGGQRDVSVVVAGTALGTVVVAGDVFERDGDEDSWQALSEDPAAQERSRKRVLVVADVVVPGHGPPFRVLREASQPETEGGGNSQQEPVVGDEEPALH
Sequence of UniProt Q92551 (Q92551 whole entry, looked up): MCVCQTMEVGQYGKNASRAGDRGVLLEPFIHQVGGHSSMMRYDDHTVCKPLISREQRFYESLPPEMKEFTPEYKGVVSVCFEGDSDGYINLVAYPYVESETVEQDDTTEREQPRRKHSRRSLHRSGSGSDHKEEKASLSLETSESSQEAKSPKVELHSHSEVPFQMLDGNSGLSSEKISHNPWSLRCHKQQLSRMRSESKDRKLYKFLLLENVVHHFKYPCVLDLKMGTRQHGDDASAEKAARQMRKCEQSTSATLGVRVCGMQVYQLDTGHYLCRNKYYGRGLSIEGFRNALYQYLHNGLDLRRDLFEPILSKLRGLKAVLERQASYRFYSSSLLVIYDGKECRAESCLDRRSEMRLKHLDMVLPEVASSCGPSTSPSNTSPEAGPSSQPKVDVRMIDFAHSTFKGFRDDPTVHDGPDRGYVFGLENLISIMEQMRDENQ
Sequence of UniProt P43361 (P43361 whole entry, looked up): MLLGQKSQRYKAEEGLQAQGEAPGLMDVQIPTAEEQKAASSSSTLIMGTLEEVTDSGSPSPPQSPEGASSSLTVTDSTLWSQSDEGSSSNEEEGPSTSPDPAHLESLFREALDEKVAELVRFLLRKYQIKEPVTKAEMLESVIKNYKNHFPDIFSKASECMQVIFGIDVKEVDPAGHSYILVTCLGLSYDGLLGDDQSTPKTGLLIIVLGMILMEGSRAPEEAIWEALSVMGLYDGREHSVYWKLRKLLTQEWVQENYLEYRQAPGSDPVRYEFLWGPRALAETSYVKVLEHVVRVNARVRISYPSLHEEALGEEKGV
Sequence of UniProt O15066 (O15066 whole entry, looked up): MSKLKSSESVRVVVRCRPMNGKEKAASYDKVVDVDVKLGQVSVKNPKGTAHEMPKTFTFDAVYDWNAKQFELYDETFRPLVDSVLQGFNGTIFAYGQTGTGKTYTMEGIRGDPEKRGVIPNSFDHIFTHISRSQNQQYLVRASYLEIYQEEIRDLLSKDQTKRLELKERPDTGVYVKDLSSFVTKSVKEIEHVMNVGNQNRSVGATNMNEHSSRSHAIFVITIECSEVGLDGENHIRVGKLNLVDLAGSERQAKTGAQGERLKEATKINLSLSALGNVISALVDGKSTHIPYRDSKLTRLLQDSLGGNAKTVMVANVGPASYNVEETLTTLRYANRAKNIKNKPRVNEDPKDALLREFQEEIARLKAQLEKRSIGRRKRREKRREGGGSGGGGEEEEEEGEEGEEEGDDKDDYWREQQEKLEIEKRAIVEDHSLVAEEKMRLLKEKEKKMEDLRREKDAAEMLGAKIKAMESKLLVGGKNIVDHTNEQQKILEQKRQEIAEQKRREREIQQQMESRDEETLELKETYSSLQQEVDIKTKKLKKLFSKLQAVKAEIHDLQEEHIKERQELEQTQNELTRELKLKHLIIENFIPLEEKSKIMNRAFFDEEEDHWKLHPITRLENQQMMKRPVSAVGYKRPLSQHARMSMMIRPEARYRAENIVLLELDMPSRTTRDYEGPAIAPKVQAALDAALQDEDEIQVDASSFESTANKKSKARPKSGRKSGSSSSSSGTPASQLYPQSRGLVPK
Sequence of UniProt Q7L590 (Q7L590 whole entry, looked up): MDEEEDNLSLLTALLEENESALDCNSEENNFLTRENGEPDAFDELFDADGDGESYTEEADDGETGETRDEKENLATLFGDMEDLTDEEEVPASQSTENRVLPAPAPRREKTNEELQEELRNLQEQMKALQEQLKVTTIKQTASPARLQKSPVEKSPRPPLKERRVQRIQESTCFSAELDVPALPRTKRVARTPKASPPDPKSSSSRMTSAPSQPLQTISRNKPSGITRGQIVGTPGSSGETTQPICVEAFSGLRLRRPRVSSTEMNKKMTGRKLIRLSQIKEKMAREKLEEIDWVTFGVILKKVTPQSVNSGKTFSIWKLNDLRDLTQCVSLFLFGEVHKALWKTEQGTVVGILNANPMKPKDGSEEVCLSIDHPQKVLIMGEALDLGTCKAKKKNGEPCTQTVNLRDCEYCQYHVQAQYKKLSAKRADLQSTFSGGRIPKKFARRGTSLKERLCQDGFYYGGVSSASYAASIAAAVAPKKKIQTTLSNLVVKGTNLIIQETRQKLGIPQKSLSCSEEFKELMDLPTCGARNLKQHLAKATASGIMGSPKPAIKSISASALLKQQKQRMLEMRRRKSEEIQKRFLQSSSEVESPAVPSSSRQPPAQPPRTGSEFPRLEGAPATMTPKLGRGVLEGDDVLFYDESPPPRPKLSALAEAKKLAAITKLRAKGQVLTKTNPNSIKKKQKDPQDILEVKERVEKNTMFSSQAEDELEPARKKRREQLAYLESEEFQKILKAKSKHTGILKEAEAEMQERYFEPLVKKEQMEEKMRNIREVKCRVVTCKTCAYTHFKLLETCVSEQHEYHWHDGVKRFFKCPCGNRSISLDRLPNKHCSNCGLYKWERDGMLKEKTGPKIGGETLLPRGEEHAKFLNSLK
Sequence of UniProt Q6UWB1 (Q6UWB1 whole entry, looked up): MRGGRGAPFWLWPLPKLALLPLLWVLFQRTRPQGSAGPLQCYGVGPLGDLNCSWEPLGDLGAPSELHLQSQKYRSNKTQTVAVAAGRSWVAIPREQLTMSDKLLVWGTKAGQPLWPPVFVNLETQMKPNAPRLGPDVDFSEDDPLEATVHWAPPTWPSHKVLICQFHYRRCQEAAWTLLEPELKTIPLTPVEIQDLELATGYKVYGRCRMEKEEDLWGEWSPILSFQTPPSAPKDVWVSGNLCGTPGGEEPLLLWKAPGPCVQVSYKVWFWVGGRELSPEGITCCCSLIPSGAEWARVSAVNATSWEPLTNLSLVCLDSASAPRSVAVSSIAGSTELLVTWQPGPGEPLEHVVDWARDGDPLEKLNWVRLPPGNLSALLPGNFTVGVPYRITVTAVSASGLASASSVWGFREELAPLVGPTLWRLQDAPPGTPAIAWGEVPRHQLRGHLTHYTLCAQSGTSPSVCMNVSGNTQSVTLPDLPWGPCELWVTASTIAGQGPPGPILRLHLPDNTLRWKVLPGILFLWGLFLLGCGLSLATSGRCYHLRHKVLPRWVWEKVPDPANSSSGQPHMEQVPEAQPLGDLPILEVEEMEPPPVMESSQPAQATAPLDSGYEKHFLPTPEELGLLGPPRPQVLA
Sequence of UniProt Q16539 (Q16539 whole entry, looked up): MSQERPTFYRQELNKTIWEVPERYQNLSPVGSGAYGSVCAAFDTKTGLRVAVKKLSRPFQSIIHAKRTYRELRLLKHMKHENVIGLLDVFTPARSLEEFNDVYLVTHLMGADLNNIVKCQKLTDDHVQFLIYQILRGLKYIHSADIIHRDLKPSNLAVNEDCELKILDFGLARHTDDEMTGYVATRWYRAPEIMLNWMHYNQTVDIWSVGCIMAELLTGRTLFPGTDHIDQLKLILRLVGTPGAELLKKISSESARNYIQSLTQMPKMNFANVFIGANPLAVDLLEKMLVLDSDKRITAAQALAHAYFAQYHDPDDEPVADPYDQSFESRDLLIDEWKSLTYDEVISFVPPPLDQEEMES
Sequence of UniProt Q9BQD3 (Q9BQD3 whole entry, looked up): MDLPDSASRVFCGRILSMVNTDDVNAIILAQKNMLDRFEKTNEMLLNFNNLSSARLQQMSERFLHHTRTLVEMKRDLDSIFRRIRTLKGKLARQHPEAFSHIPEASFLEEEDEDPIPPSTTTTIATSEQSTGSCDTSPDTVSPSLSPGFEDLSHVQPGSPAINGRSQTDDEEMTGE

Row | Target | log2 fold change
1 | MAPK14 (UniProt Q16539) | -0.516
2 | MAP4K2 (UniProt Q12851) | -0.093
3 | ITM2B (UniProt Q9Y287) | 0.182
4 | METAP1D (UniProt Q6UB28) | -0.082
5 | IL27RA (UniProt Q6UWB1) | -0.298
6 | LPGAT1 (UniProt Q92604) | -0.401 (active)
7 | MED12 isoform 2 (UniProt Q93074) | -0.211
8 | LUM (UniProt P51884) | 0.225
9 | ITPRID2 (UniProt P28290) | -0.373
10 | LRBA, A0A494BZW2 | -0.025
11 | IMMP1L (UniProt Q96LU5) | -0.055
12 | KIF3B (UniProt O15066) | -0.009
13 | MED8 isoform 2 (UniProt Q96G25) | 0.1
14 | MFSD8 (UniProt Q8NHS3) | 0.032
15 | MARK2 (UniProt E9PC69) | -0.469
16 | ING5 (UniProt Q8WYH8) | -1.47 (active)
17 | MCM10 (UniProt Q7L590) | 0

Row | Target | log2 fold change
18 | MBLAC1 (UniProt A4D2B0) | 0.148
19 | MAGEA8 (UniProt P43361) | -0.386
20 | KIZ (UniProt Q2M2Z5) | 0.262
21 | MELK (UniProt Q14680) | -1.41 (active)
22 | KCNK5 (UniProt O95279) | -0.174
23 | MAN2B2 (UniProt Q9Y2E5) | -0.704 (active)
24 | MFSD11 (UniProt O43934) | 0.021
25 | LRFN1 (UniProt Q9P244) | 0.033
26 | MCOLN3 (UniProt Q8TDD5) | -0.136
27 | IP6K1 (UniProt Q92551) | -0.176
28 | MARCHF3 (UniProt Q86UD3) | 0.011
29 | MED25 isoform 3 (UniProt Q71SY5) | -0.051
30 | KXD1 (UniProt Q9BQD3) | -0.035
31 | MED17 (UniProt Q9NVC6) | -0.021
32 | MAP4 isoform 5 (UniProt P27816) | -0.046
33 | ILRUN (UniProt Q9H6K1) | -0.429 (active)
